From PubChem BioAssay

Each compound was assayed against Torsin-1A (Homo sapiens) (UniProt O14656) (assay: torsin A mutant lysate binding on microarrays – cell lysate, small-molecule microarray, COS7 lysate, 635/667 nm fluorescence, primary screen (AID 1150;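 note: score pools 667 nm emission and signal to noise measuring lysate protein binding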)). Conditions: COS7 hTOR1A mutant lysate, 635 nm fluorescence, higher = more signal.
Chain of Torsin-1A (Homo sapiens) (O14656 whole entry, looked up): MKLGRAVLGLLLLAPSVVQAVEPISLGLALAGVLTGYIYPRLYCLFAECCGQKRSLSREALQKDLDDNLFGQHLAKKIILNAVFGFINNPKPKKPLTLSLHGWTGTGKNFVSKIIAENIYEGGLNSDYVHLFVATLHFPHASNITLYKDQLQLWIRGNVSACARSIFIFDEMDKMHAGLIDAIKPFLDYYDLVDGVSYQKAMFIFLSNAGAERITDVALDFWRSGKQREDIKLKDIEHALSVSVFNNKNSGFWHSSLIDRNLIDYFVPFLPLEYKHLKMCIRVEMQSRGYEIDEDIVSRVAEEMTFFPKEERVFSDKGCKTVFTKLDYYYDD
Work on COC(=O)[C@@]1(Cc2ccccc2)[C@H]2c3cc(C(=O)N4CCCC4)n(C)c3C[C@H]2CN1C(=O)c1ccccc1 yielded a composite z-score of 0.0645. In the case of O=C1O[C@H](c2ccccc2)[C@H](c2ccccc2)N2[C@H]1[C@@H](C(=O)Nc1nc3ccccc3s1)[C@]1(C(=O)Nc3ccccc31)[C@H]2c1ccc(O)cc1, the composite z-score is reported as 0.414. Work on CCN(CC)c1ccc(N2CC=CC34O[C@@H]5C=CCCOC(=O)C5[C@H]3C(=O)N(CCCCCO)[C@@H]4C2=O)cc1 (some centres undefined) yielded a composite z-score of 0.307. COCCOC(=O)N1C(=O)[C@@]2(c3cc(C#CCC(C(=O)OC)C(=O)OC)ccc31)[C@H](c1ccc(O)cc1)N1[C@H](c3ccccc3)[C@H](c3ccccc3)OC(=O)[C@H]1[C@@H]2C(N)=O was tested, and the composite z-score was 1.35. NC(=O)NCC#Cc1ccc2c(c1)[C@]1(C(=O)N2)[C@H](C(=O)N2CCCCCCC2)[C@H]2C(=O)O[C@H](c3ccccc3)[C@H](c3ccccc3)N2[C@@H]1c1ccc(OCCO)cc1 was tested, and the composite z-score was 0.304. With CC(C)N1CC=CC23O[C@@H]4C=CCOC(=O)[C@@H]4[C@H]2C(=O)N(CCO)[C@@H]3C1=O (some centres undefined) the composite z-score was -1.48. COc1ccc(CCNC(=O)[C@@]2(c3ccc([N+](=O)[O-])cc3)CC(=O)N(CC34CC5CC(CC(C5)C3)C4)[C@@H]2c2ccc(CO)cc2)cc1 gave a composite z-score of 0.388. For COCCOC(=O)N1C(=O)[C@@]2(c3ccccc31)[C@H](C(=O)NC[C@H](O)c1ccccc1)[C@H]1C(=O)O[C@H](c3ccccc3)[C@H](c3ccccc3)N1[C@@H]2c1ccc(OCCO)cc1, the composite z-score was 0.857. Compound COc1ccc(C(O)C2C=CC3C(=O)NC(=O)C3N2Nc2ccccn2)cc1OCc1ccccc1 (centres undefined) has a composite z-score of 0.435. COCCOC(=O)N1C(=O)[C@@]2(c3cc(C#CC4=CCCCC4)ccc31)[C@H](C(=O)NC[C@H](O)c1ccccc1)[C@H]1C(=O)O[C@H](c3ccccc3)[C@H](c3ccccc3)N1[C@@H]2c1ccc(O)cc1 showed a composite z-score of 0.652. In the case of COc1ccc([Si](C)(C)[C@@H]2[C@@H](CCn3cc([C@H](O)c4ccccc4)nn3)O[C@]3(C(=O)N(Cc4ccc(N5C(=O)c6cccc7cccc5c67)cc4)c4ccccc43)[C@H]2C)cc1, the composite z-score is reported as -0.169. For [N-]=[N+]=NCc1ccccc1C[C@]1(C(=O)O)N=C(c2ccc(OCCCO)cc2)O[C@H]1c1ccccc1CN=[N+]=[N-], the composite z-score was 0.48. Work on CC(C)NC(=O)[C@@H]1c2ccccc2C(=O)N(Cc2ccccc2)[C@H]1c1ccc(CO)cc1 yielded a composite z-score of -0.744. Compound COCCOC(=O)N1C(=O)[C@@]2(c3cc(C#CCNC(N)=O)ccc31)[C@H](c1ccccc1OCCO)N1[C@H](c3ccccc3)[C@H](c3ccccc3)OC(=O)[C@H]1[C@@H]2C(N)=O has a composite z-score of 0.41. With O=C1C2C=CC(C(O)c3ccc(B(O)O)cc3)N(Nc3ccccc3)C2C(=O)N1c1ccccc1 (centres undefined) the composite z-score was -0.724. For COC(=O)[C@@]1(Cc2ccc(F)cc2)[C@H]2c3cc(C(=O)N(C)C)n(CCc4ccccn4)c3C[C@H]2CN1C(=O)c1ccccc1, the composite z-score was 0.948. Cc1ccc(S[C@]2(C(=O)NC3CC3)CC(=O)N(Cc3ccccc3)[C@@H]2c2ccc(CO)cc2)cc1 showed a composite z-score of -0.906. O=C1C2C=CC(C(O)c3ccc(F)cc3)N(Nc3ccccc3)C2C(=O)N1c1ccccc1 (centres undefined) showed a composite z-score of -0.27. Work on Cc1cc(C)c(C(O)C2C=CC3C(=O)N(C)C(=O)C3N2Nc2ccccc2)c(C)c1 (centres undefined) yielded a composite z-score of 0.738. [N-]=[N+]=NCc1ccccc1C[C@]1(C(=O)NCCN2CCOCC2)N=C(c2ccc(OCCCO)cc2)O[C@H]1c1ccccc1N=[N+]=[N-] was tested, and the composite z-score was 0.283. O=C(OCCF)C1=CCC(c2cccc(Cl)c2)O1 (centres undefined) was tested, and the composite z-score was 2.19. [N-]=[N+]=NCc1ccccc1C[C@]1(C(=O)NCC(O)CO)N=C(c2ccc(OCCCO)cc2)O[C@H]1c1ccccc1N=[N+]=[N-] (some centres undefined) gave a composite z-score of 0.67. Compound COCC1=C2[C@@H](CCc3ccccc3)OB(O)C[C@@H]2[C@@H]2C(=O)N(Cc3ccccc3)C(=O)[C@@H]2C1 has a composite z-score of 0.0316. Work on [N-]=[N+]=Nc1ccccc1[C@H]1OC(c2ccc(OCCCO)cc2)=N[C@@]1(CCS(=O)(=O)c1ccccc1)C(=O)O yielded a composite z-score of 1.13.
